From PubChem BioAssay (NCATS)
Several values for one entry are separate records, joined by “and”; a condition that tells them apart may be missing. Identical values can stand only once. Inconclusive results are not listed. Where a call stands in place of a potency, no number is given. Activity calls are given as the source filed them. Calls follow the shape of the full dose curve.

Assay: Primary qHTS to identify inhibitors of SARS-CoV-2 cell entry (AID 1645846); also: nearly all actives have a fitted effect of over 45% in size
Conditions: SARS-CoV-2 pseudovirus cell entry assay, luminescence; activity change, negative = inhibition: at 57.1 µM (top of the series) unless noted; series mostly up to 57.1 µM
In short: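 Luminescence readout (Bright-Glo luciferase) 48 h after pseudoparticle addition. HEK293-ACE2 cells, 1500/well; compound pre-incubation 1 h; Normalized to spike PP and bald PP.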

| SMILES | activity change, negative = inhibition | outcome | Potency |
| --- | --- | --- | --- |
| CCOC(=O)[C@H](CCc1ccccc1)N[C@H]1CCCN2CCC[C@@H](C(=O)O)N2C1=O | -27.1% | – | – |
| CCS(=O)(=O)CCn1c([N+](=O)[O-])cnc1C | – | inactive | – |
| Cc1cc2cc3c(C)cc(=O)oc3c(C)c2o1 | – | – | inactive |
| CCCCCCCC/C=C/C(=O)O | – | inactive | – |
| CC(=O)N(CC(O)CO)c1c(I)c(C(=O)NCCO)c(I)c(C(=O)NCC(O)CO)c1I (stereo unspecified) | -15% | – | – |
| CN(C)CCOC(=O)COc1ccc(Cl)cc1 | – | inactive | – |
| O=C(NCCO[N+](=O)[O-])c1cccnc1 | – | – | inactive |
| Nc1ccc(S(=O)(=O)NC(=O)c2ccccc2)cc1 | – | inactive | – |
| CN(CC1(C)CCCO1)S(=O)(=O)c1ccc(Cl)c(S(N)(=O)=O)c1 (stereo unspecified) | -32.6% | – | – |
| OC[C@@H](O)[C@@H](O[C@@H]1O[C@H](CO)[C@H](O)[C@H](O)[C@H]1O)[C@H](O)[C@@H](O)CO | – | inactive | – |
| CCN1CCCC1CNC(=O)c1cc(S(=O)(=O)CC)c(N)cc1OC (stereo unspecified) | 4.53% and -0.585% | – | – |
| NS(=O)(=O)c1cc2c(cc1Cl)NC(CC1CCCC1)NS2(=O)=O (stereo unspecified) | – | inactive | – |
| COCCOC(=O)C1=C(C)NC(C)=C(C(=O)OC(C)C)C1c1cccc([N+](=O)[O-])c1 (stereo unspecified) | -23.8% | – | – |
| NC(=O)NC(=O)Cc1ccccc1 | – | inactive | – |
| NC(=O)c1ccc([N+](=O)[O-])cc1Cl | -5.3% | – | – |
| Nc1ncn([C@H]2C[C@H](O)[C@@H](CO)O2)c(=O)n1 | -12.8% | – | – |
